Results: the supplement of paper PMC6897291
Counter-ions that a name gives are not always drawn.

Assays:
[1] = tested on: U-2932; test: growth inhibition by drug alone (1 - RLU/untreated control) (fraction); higher = stronger inhibition; details: 177Lu-lilotomab satetraxetan 0 ug/ml
In short: (§1)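 Compound doses on the pre-printed Selleck Cambridge Cancer Compound library plates were 10/100 nM for RIVA cells and 10/1,000 nM for U-2932 cells, seeded at 3,000 cells/well. Before seeding, cells were washed after 18 h with or without a radiolabelled anti-CD37 antibody conjugate (~600 MBq/mg; 0.5 µg/ml RIVA, 1 µg/ml U-2932). Growth inhibition was derived from RealTime-Glo luminescence relative to untreated no-drug control wells. Readings were taken daily starting on day 3, each after 1 h at 37°C, and each well's RLU was divided by the mean of 48 such wells per plate and subtracted from 1.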

[2] = tested on: RIVA; test: as above; details: 177Lu-lilotomab satetraxetan 0 ug/ml
In short: as §1

[3] = tested on: U-2932; test: growth inhibition by drug plus 177Lu-lilotomab satetraxetan (1 - RLU/untreated control) (fraction); higher = stronger inhibition; details: 177Lu-lilotomab satetraxetan 1 ug/ml
In short: as §1

[4] = tested on: RIVA; test: as above; details: 177Lu-lilotomab satetraxetan 0.5 ug/ml
In short: as §1

Compound | growth inhibition by drug alone ([1]; 10 nM, time (day): 3) | growth inhibition by drug alone ([1]; 10 nM, time (day): 4) | growth inhibition by drug alone ([1]; 10 nM, time (day): 5) | growth inhibition by drug alone ([1]; 10 nM, time (day): 6) | growth inhibition by drug alone ([1]; 1000 nM, time (day): 3) | growth inhibition by drug alone ([1]; 1000 nM, time (day): 4) | growth inhibition by drug alone ([1]; 1000 nM, time (day): 5) | growth inhibition by drug alone ([1]; 1000 nM, time (day): 6) | growth inhibition by drug alone ([2]; 10 nM, time (day): 3) | growth inhibition by drug alone ([2]; 10 nM, time (day): 4) | growth inhibition by drug alone ([2]; 10 nM, time (day): 5) | growth inhibition by drug alone ([2]; 10 nM, time (day): 6) | growth inhibition by drug alone ([2]; 100 nM, time (day): 3) | growth inhibition by drug alone ([2]; 100 nM, time (day): 4) | growth inhibition by drug alone ([2]; 100 nM, time (day): 5) | growth inhibition by drug alone ([2]; 100 nM, time (day): 6) | growth inhibition by drug plus 177Lu-lilotomab satetraxetan ([3]; 10 nM, time (day): 3) | growth inhibition by drug plus 177Lu-lilotomab satetraxetan ([3]; 10 nM, time (day): 4) | growth inhibition by drug plus 177Lu-lilotomab satetraxetan ([3]; 10 nM, time (day): 5) | growth inhibition by drug plus 177Lu-lilotomab satetraxetan ([3]; 10 nM, time (day): 6) | growth inhibition by drug plus 177Lu-lilotomab satetraxetan ([3]; 1000 nM, time (day): 3) | growth inhibition by drug plus 177Lu-lilotomab satetraxetan ([3]; 1000 nM, time (day): 4) | growth inhibition by drug plus 177Lu-lilotomab satetraxetan ([3]; 1000 nM, time (day): 5) | growth inhibition by drug plus 177Lu-lilotomab satetraxetan ([3]; 1000 nM, time (day): 6) | growth inhibition by drug plus 177Lu-lilotomab satetraxetan ([4]; 10 nM, time (day): 3) | growth inhibition by drug plus 177Lu-lilotomab satetraxetan ([4]; 10 nM, time (day): 4) | growth inhibition by drug plus 177Lu-lilotomab satetraxetan ([4]; 10 nM, time (day): 5) | growth inhibition by drug plus 177Lu-lilotomab satetraxetan ([4]; 10 nM, time (day): 6) | growth inhibition by drug plus 177Lu-lilotomab satetraxetan ([4]; 100 nM, time (day): 3) | growth inhibition by drug plus 177Lu-lilotomab satetraxetan ([4]; 100 nM, time (day): 4) | growth inhibition by drug plus 177Lu-lilotomab satetraxetan ([4]; 100 nM, time (day): 5) | growth inhibition by drug plus 177Lu-lilotomab satetraxetan ([4]; 100 nM, time (day): 6)
CC(C)(C#N)c1cc(Cn2cncn2)cc(C(C)(C)C#N)c1 [Anastrozole] | 0.105 | 0.0583 | 0.0212 | -0.021 | 0.0109 | 0.046 | -0.0146 | -0.259 | 0.0128 | -0.01 | -0.0521 | -0.213 | -0.0495 | -0.0262 | -0.0644 | -0.17 | 0.0156 | 0.039 | 0.0695 | 0.0754 | -0.103 | 0.0124 | -0.0136 | -0.0141 | 0.481 | 0.583 | 0.593 | 0.583 | 0.423 | 0.506 | 0.523 | 0.499
COC(=O)Nc1ccc(-c2nc(N3CCOCC3)c3cnn(C4CCN(C(=O)OC)CC4)c3n2)cc1 | 0.122 | 0.107 | 0.0346 | -0.00417 | 0.454 | 0.381 | 0.375 | 0.388 | 0.0376 | 0.1 | 0.0593 | -0.105 | 0.0485 | 0.0181 | 0.033 | 0.00434 | 0.113 | 0.147 | 0.233 | 0.252 | 0.395 | 0.315 | 0.348 | 0.433 | 0.624 | 0.663 | 0.677 | 0.664 | 0.468 | 0.537 | 0.55 | 0.563
CCN(CC)CCOc1ccc(Nc2ncc3cc(-c4c(Cl)cccc4Cl)c(=O)n(C)c3n2)cc1 | 0.107 | 0.071 | 0.00536 | -0.00834 | 0.719 | 0.785 | 0.78 | 0.774 | -0.00347 | 0.00881 | -0.0667 | -0.267 | 0.458 | 0.461 | 0.386 | 0.22 | 0.0115 | 0.0427 | 0.0614 | 0.118 | 0.958 | 0.972 | 0.981 | 0.984 | 0.458 | 0.527 | 0.536 | 0.546 | 0.495 | 0.473 | 0.405 | 0.287
CCOc1cc(C(=O)Nc2ccc(Cl)c(-c3nc4ccccc4[nH]3)c2)cc(OCC)c1OCC | -0.0835 | 0.00922 | -0.0921 | -0.101 | 0.0527 | 0.106 | 0.057 | 0.0205 | 0.0892 | 0.061 | 0.00986 | -0.126 | 0.409 | 0.248 | 0.22 | 0.167 | -0.0124 | 0.0291 | 0.0337 | 0.147 | 0.147 | 0.267 | 0.28 | 0.362 | 0.452 | 0.548 | 0.564 | 0.568 | 0.625 | 0.648 | 0.668 | 0.654
CN(C)CCCN=c1c2ccccc2n(C)c2[nH]c(=O)n(C)c(=O)c12 | 0.111 | 0.0704 | -0.00376 | -0.0149 | 0.0731 | 0.0794 | 0.011 | 0.0933 | 0.0709 | 0.0541 | 0.026 | -0.0499 | -0.0848 | -0.0419 | -0.079 | -0.137 | 0.0369 | 0.0857 | 0.138 | 0.24 | 0.0936 | 0.125 | 0.147 | 0.272 | 0.529 | 0.576 | 0.589 | 0.604 | 0.563 | 0.592 | 0.601 | 0.604
COc1cccc2c1C(=O)c1c(O)c3c(c(O)c1C2=O)C[C@@](O)(C(=O)CO)C[C@@H]3O[C@H]1C[C@H](N)[C@H](O)[C@H](C)O1 [Doxorubicin (Adriamycin)] | 0.258 | 0.293 | 0.356 | 0.433 | 0.974 | 0.983 | 0.986 | 0.988 | 0.198 | 0.324 | 0.365 | 0.391 | 0.62 | 0.794 | 0.872 | 0.915 | 0.422 | 0.492 | 0.589 | 0.687 | 0.979 | 0.986 | 0.989 | 0.99 | 0.831 | 0.879 | 0.909 | 0.933 | 0.869 | 0.928 | 0.952 | 0.968
Clc1ccc(Nc2nnc(Cc3ccncc3)c3ccccc23)cc1 [Vatalanib dihydrochloride (PTK787)] | 0.0493 | 0.0329 | -0.0325 | -0.0722 | 0.00749 | 0.0478 | -0.0105 | -0.12 | -0.0393 | -0.0522 | -0.084 | -0.232 | -0.0903 | -0.0658 | -0.0924 | -0.165 | -0.0142 | 0.0115 | 0.0124 | 0.0638 | -0.0725 | 0.0231 | -0.00359 | -0.0503 | 0.334 | 0.509 | 0.527 | 0.534 | 0.328 | 0.442 | 0.439 | 0.426
O=C(Nc1ncc([N+](=O)[O-])s1)c1ccc([N+](=O)[O-])c(Cl)c1 | 0.119 | 0.0794 | 0.00802 | 0.0242 | 0.153 | 0.14 | 0.0538 | 0.129 | 0.137 | 0.114 | 0.0837 | 0.0697 | -0.0662 | -0.0483 | -0.0824 | -0.14 | 0.064 | 0.0915 | 0.164 | 0.259 | 0.142 | 0.136 | 0.179 | 0.3 | 0.666 | 0.663 | 0.69 | 0.688 | 0.605 | 0.655 | 0.669 | 0.679
COc1c(C)c2c(c(O)c1C/C=C(\C)CCC(=O)O)C(=O)OC2 [Mycophenolic (Mycophenolate)] | 0.183 | 0.162 | 0.104 | 0.147 | 0.779 | 0.83 | 0.78 | 0.716 | 0.102 | 0.108 | 0.06 | -0.0787 | 0.409 | 0.362 | 0.284 | 0.202 | 0.128 | 0.131 | 0.191 | 0.311 | 0.759 | 0.81 | 0.733 | 0.662 | 0.534 | 0.601 | 0.625 | 0.635 | 0.712 | 0.719 | 0.736 | 0.739
C[C@]12CCC(=O)C=C1CC[C@@H]1[C@@H]2[C@@H](O)C[C@@]2(C)[C@H]1CC[C@]2(O)C(=O)CO [Hydrocortisone (Cortisol)] | 0.112 | 0.0854 | 0.0156 | -0.0358 | 0.303 | 0.304 | 0.221 | 0.167 | -0.0911 | -0.0297 | -0.194 | -0.593 | -0.515 | -0.297 | -0.373 | -0.697 | 0.0227 | 0.0897 | 0.119 | 0.139 | 0.281 | 0.288 | 0.293 | 0.362 | 0.519 | 0.578 | 0.597 | 0.608 | 0.101 | 0.303 | 0.317 | 0.347
COc1cc(Nc2ncc3c(n2)-c2ccc(Cl)cc2C(c2c(F)cccc2OC)=NC3)ccc1C(=O)O [MLN8237 (Alisertib)] | 0.00882 | -0.00518 | -0.0513 | -0.269 | 0.101 | 0.128 | 0.153 | 0.291 | -0.00668 | -0.0776 | -0.136 | -0.266 | 0.624 | 0.553 | 0.569 | 0.599 | 0.0071 | 0.0562 | 0.0508 | 0.126 | 0.21 | 0.278 | 0.316 | 0.459 | 0.398 | 0.551 | 0.559 | 0.572 | 0.754 | 0.81 | 0.845 | 0.873
CC(=O)[C@]1(O)Cc2c(O)c3c(c(O)c2[C@@H](O[C@H]2C[C@H](N)[C@H](O)[C@H](C)O2)C1)C(=O)c1ccccc1C3=O [Idarubicin HCl] | 0.517 | 0.599 | 0.684 | 0.751 | 0.962 | 0.973 | 0.977 | 0.98 | 0.685 | 0.744 | 0.786 | 0.827 | 0.781 | 0.825 | 0.851 | 0.883 | 0.584 | 0.712 | 0.817 | 0.881 | 0.972 | 0.979 | 0.981 | 0.985 | 0.924 | 0.947 | 0.964 | 0.971 | 0.831 | 0.89 | 0.913 | 0.939
CCOc1ccc(Cc2cc([C@@H]3O[C@H](CO)[C@@H](O)[C@H](O)[C@H]3O)ccc2Cl)cc1 [Dapagliflozin] | 0.142 | 0.11 | -0.0277 | -0.0754 | 0.0652 | 0.0655 | 0.0265 | -0.143 | 0.0261 | 0.0489 | -0.0941 | -0.357 | -0.159 | -0.0453 | -0.0994 | -0.161 | 0.0831 | 0.139 | 0.185 | 0.224 | 0.0836 | 0.124 | 0.161 | 0.282 | 0.595 | 0.635 | 0.644 | 0.658 | 0.517 | 0.574 | 0.572 | 0.572
O=C(O)C(Cc1c[nH]c2ccccc12)N1C(=O)c2ccccc2C1=O (stereo not drawn) | 0.0147 | 0.0153 | -0.0484 | -0.236 | -0.0782 | -0.0484 | -0.0679 | -0.115 | -0.0918 | -0.166 | -0.249 | -0.485 | -0.231 | -0.283 | -0.253 | -0.339 | -0.0896 | -0.0477 | -0.032 | 0.0338 | -0.157 | -0.0639 | -0.0646 | -0.0481 | 0.311 | 0.457 | 0.475 | 0.497 | 0.275 | 0.394 | 0.397 | 0.381
